Test results published in PubChem BioAssay (NCI).
The panel holds about 83,000 compounds, 20% with a hit somewhere; the sample as a whole holds those more often.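 Interpretation: 100, growth as untreated; towards 0, rising growth inhibition; 0, no net growth; 0 to -100, cell death. Compounds scoring below 10 were considered active.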 A number with no mark means an inactive call. Active and inactive are the calls of the source.

System: HL-60(TB) leukemia
Test: NCI-60 one-dose screen, 48 h (100 = growth as untreated, 0 = no growth, -100 = all killed)
Settings: 10 µM unless noted

Q: For `O=C1Nc2ccc(F)cc2/C1=N/c1nnc(Sc2ccccc2)s1`, which growth is on record?
A: The growth was 49.6%.

Q: How did the growth turn out when `Cn1cc(-c2nonc2-c2c[nH]c3ccccc23)c2cc(Br)ccc21` was run?
A: Its growth is 38.2%.

Q: `COc1ccc2nc(Cl)c(/C=C3\CC(c4ccccc4)=NN(c4ccccc4)C3=O)cc2c1` was tested. Which growth did it give?
A: Its growth is 99%.

Q: For `Cc1c(C(C)(C)O)cn2ncnc(Oc3ccc(NC(=O)Nc4ccc(Cl)c(C(F)(F)F)c4)cc3)c12`, which growth is on record?
A: The growth was 26.6%.

Q: With `NCC(=O)CCC(=O)O` as the compound, how does the growth read?
A: The growth was 132%.

Q: How did the growth turn out when `C=CCSc1nnc(-c2ccc(C(C)(C)C)cc2)n1-c1cccc(C(F)(F)F)c1` was run?
A: Its growth is 5.96% (active).

Q: Which growth does the source give for `OCC12CCCC(CO)(COC1)C2O` (configuration not stated) here?
A: The growth was 118%.

Q: `O=c1oc2c(cc1-c1ccc(F)cc1)C(O)Oc1ccccc1-2` (configuration not stated) was tested. Which growth did it give?
A: Its growth is 101%.

Q: How did the growth turn out when `CC1=NN(c2ccc(S(=O)(=O)O)cc2)C(=O)C1N=Nc1ccc(-c2ccc(N=Nc3ccc(OS(=O)(=O)c4ccc(C)cc4)cc3)c(S(=O)(=O)O)c2)cc1` (configuration not stated) was run?
A: The growth was 108%.

Q: How did the growth turn out when `COc1cccc(-c2ccc3c(c2)C2CCN(Cc4ccccc4)C3C2)c1` (configuration not stated) was run?
A: The growth was 46.2%.

Q: `COC(=O)C(Cc1cn(C(C)=O)c2ccccc12)P(=O)(OC)OC` (configuration not stated) was tested. Which growth did it give?
A: The growth was 97.5%.

Q: With `CNc1ccc(Nc2cccc(C)c2)c2c1C(=O)c1ccccc1C2=O` as the compound, how does the growth read?
A: The growth was 80.6%.

Q: Which growth does the source give for `O=C(CCCCC[P+](c1ccccc1)(c1ccccc1)c1ccccc1)NC(COC(=O)C(Cl)Cl)(COC(=O)C(Cl)Cl)COC(=O)C(Cl)Cl` here?
A: The growth was 95.5%.

Q: `O=C(/C=C/c1cccs1)Nc1ncc(Cc2ccccc2F)s1` was tested. Which growth did it give?
A: Its growth is -40.2% (active).

Q: With `CCC(c1ccc(OC)cc1)C(CC)c1ccc(O)c(CN2CCN(C)CC2)c1` (configuration not stated) as the compound, how does the growth read?
A: The growth was 55.3%.

Q: Which growth does the source give for `O=S1(=O)OC(c2cc(Cl)c(O)c(Br)c2)(c2cc(Cl)c(O)c(Br)c2)c2ccccc21` here?
A: Its growth is 92.4%.

Q: `c1ccc2c(-c3nc(N4CCOCC4)c4c5c(sc4n3)CCCCCC5)cccc2c1` was tested. Which growth did it give?
A: Its growth is 114%.

Q: Which growth does the source give for `COc1cccc2nc(Nc3ccc(NC(=O)c4ccc5ncccc5c4)cc3)ccc12` here?
A: Its growth is 91%.

Q: Which growth does the source give for `Clc1c(Cl)[n+](Cc2ccc3ccccc3c2)cn1Cc1ccc2ccccc2c1` here?
A: The growth was -54.7% (active).

Q: `COC(=O)Nc1nc2ccc(C(=O)c3cccc(I)c3)cc2[nH]1` was tested. Which growth did it give?
A: Its growth is -41.7% (active).

Q: With `CCCCCN(CCCCC)CCC[C@@H](C)[C@H]1CC[C@H]2[C@@H]3[C@H](OCCCN)C[C@@H]4C[C@H](OCCCN)CC[C@]4(C)[C@H]3C[C@H](OCCCN)[C@]12C` as the compound, how does the growth read?
A: The growth was -16.8% (active).

Q: Which growth does the source give for `O=c1[nH]cc(/C=N\Nc2ccccc2)c(=O)[nH]1` here?
A: Its growth is 0.751% (active).

Q: How did the growth turn out when `CCCCCCCCCCCCC[N+](C)(C)Cc1ccccc1` was run?
A: Its growth is -56.7% (active).

Q: With `COc1cccc(/C=N/NC(=O)c2ccccc2N2CCCC2)c1O` as the compound, how does the growth read?
A: The growth was 4.58% (active).

Q: How did the growth turn out when `COc1ccc2c(c1)sc1nc(-c3ccccc3)c(-c3ccsc3)n12` was run?
A: Its growth is 14.2%.

Q: How did the growth turn out when `COc1ccccc1S(=O)(=O)Nc1ccc2c3c(cc(CCC(=O)NCCCCNc4cccc5c4C(=O)N(C4CCC(=O)NC4=O)C5=O)cc13)C(=O)N2C` (configuration not stated) was run?
A: The growth was -1.81% (active).

Q: `CC(C)OP(=O)(CCC(=O)c1c[nH]c2ccccc12)OC(C)C` was tested. Which growth did it give?
A: Its growth is 92.2%.
